Experiment [1] in a line: Her2 expression decrease, cell viability multiplex – SKBR3 breast tumor cells, AlphaScreen, ATP viability, primary screen (AID 461;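 active means Her2 level under about 52% in both replicate screens, with viability over 70% of control, limit read from the data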;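 on Her2 level: lower value means less Her2 protein in the cells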;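 on viability: percent of carrier control wells set as 100% viability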). The conditions noted are these: SKBR3 Her2 protein level, 18-24 h, measured here: SKBR3 viability, ATP luminescence, at 10 µM.
The target in experiment [2] is Receptor tyrosine-protein kinase erbB-2 (Homo sapiens) (UniProt P04626). Described as above. As to conditions: 18-24 h, at 10 µM, stronger effect = lower value.
The nature of experiment [3]: reduced viability of SK-BR-3 breast cancer cells – cell-based, 24 h, human, pilot screen (AID 572;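 active means viability at or below 10% of carrier control in both of two separate runs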;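 further: compound exposure lasted between 18 and 24 h rather than exactly 24 h; 100% = carrier-treated control wells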). As to conditions: SK-BR-3 viability, CellTiter-Glo luminescence, at 10 µM, stronger effect = lower value. (In ATP-based viability assays light output follows the ATP content of the culture.)
The nature of experiment [4]: HUVEC growth inhibition – cell-based, human, primary screen (AID 575;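 active means viability at or below 30% in both replicate assays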;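 further: 100% = median of untreated cell wells with 0.1% DMSO on each plate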). The conditions noted are these: HUVEC proliferation, CellTiter-Glo luminescence, 72 h; at 10 µM; stronger effect = lower value.
Experiment [5] is described as follows: H69AR cell proliferation blockers – human, duplicate replicates, primary screen (AID 580;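 active means viability at or under a set limit in both replicates, limit being median viability minus 3 SD, cut at about 48% in these data, passing the limit was not always enough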;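 further: 100% = mean luminescence of untreated wells and 0% = no signal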). As to conditions: H69AR lung tumor cells viability, ATP luminescence, 72 h; at 10 µM; stronger effect = lower value.
A short description of experiment [6]: MRP1 drug-resistance reversers in H69AR cells – cell-based, doxorubicin co-treatment, pilot screen (AID 601;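 active means viability loss from added drug above about 55%, and viability with drug at most 40%, in both replicates, limit read from the data, passing the limit was not always enough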). The conditions noted are these: CellTiter-Glo, 72 h, at 10 µM; for differential viability (reversal): stronger effect = higher value.
Experiment [7] is described as follows: yeast transport mutant growth inhibition pilot in 384-well plates, post-Golgi transport modulator project (AID 636; in the data active means inhibition above about 31%). As to conditions: absorbance 615 nm, about 18 h, stronger effect = higher value.
The nature of experiment [8]: growth suppression of yeast trafficking mutant, preliminary HTS, modulators of trafficking downstream of Golgi apparatus project, 1536-format plate, OD 615 nm (AID 637). The conditions noted are these: yeast transport mutant growth, absorbance 615 nm, 18 h; stronger effect = higher value.
Experiment [9] is described as follows: S. cerevisiae growth inhibition in permissive medium (OD615), pilot counter-assay for S. cerevisiae lifespan shortening project, permissive growth control (AID 705;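 active means growth inhibition above 25% in both replicates, a cutoff set 3 SD above the mean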). As to conditions: OD615, 24 h, at 10 µM, stronger effect = higher value.
Experiment [10] can be described thus: S. cerevisiae growth inhibition in restrictive medium, OD615, pilot screen, restrictive growth control, yeast lifespan reduction project (AID 706;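 active means growth inhibition above a set limit, 3 SD over mean compound inhibition, in both replicates, cut at about 43% in these data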;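 further: modified DeaD lifespan yeast strain shifted to restrictive glucose medium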). The conditions noted are these: OD615, 48 h, at 10 µM, stronger effect = higher value.
The nature of experiment [11]: doxorubicin toxicity protection in MRP-1 cells – H69AR cells, CellTiter-Glo, duplicate, MRP-1 activator project, pilot screen (AID 807;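 active means viability increase at or above a cutoff of the median across tested compounds plus 3 SD, cut at about 8.5% in these data, passing the limit was not always enough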;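 further: compound pretreatment 18-22 h then 72 h combined with doxorubicin; 0% = doxorubicin alone and 100% = vehicle without doxorubicin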). As to conditions: H69AR viability with doxorubicin, CellTiter-Glo luminescence; at 10 µM; stronger effect = higher value.
The nature of experiment [12]: viability of PTEN-null HCT116 cells – cell-based, HCT116 clonal line, CellTiter-Glo, pilot screen (AID 824;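 active means viability at or below 27.92% in each of two runs, the all-compound median minus 4 SD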;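 further: 0% = 20 µM Hyamine control and 100% = vehicle cell control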). As to conditions: HCT116 PTEN-deleted viability, 60 h, at 10 µM, stronger effect = lower value.
A short description of experiment [13]: RAM pathway blockade in budding yeast – dse1pr::URA3 reporter, 5-FOA selection, pilot screen (AID 869;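 active means inhibition over a set limit, the all-compound mean plus 3 SD, in both replicate runs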;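 further: 0% = DMSO wells with no growth and 100% = 10 µM 1-NA-PP1 with full growth; RAM network block rescues cells from 5-FOA so hits raise OD615 growth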). As to conditions: S. cerevisiae dse1pr::URA3 5-FOA growth, OD615, 2 d; at 10 µM; stronger effect = higher value; strain carries analog-sensitive mutant Cbk1 kinase.
Experiment [14] can be described thus: RAM signaling pathway blockade in yeast – S. cerevisiae, Pdr1DBD-CYC8 efflux-inhibited sensitized strain, primary screen (AID 1298;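 active means RAM network inhibition above 8.4% in each of two replicates, 3 SD over the compound average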;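 further: 0% = DMSO untreated cells without growth and 100% = 10 µM 1-NA-PP1 full growth; higher means more yeast growth rescued from 5-FOA killing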). As to conditions: S. cerevisiae cbk1-as DSE1-URA3 strain, 5-FOA growth OD615, 2 d; at 50 µM; stronger effect = higher value.
The nature of experiment [15]: viability of HCT116 without oncogenic beta-catenin – human colon tumor cells, pilot screen (AID 823;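 active means cell viability at or below a set limit in both duplicate runs, the limit being the all-compound median minus 4 SD, cut at about 23% in these data, passing the limit was not always enough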;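 further: 0% = wells killed by 20 µM Hyamine and 100% = untreated DMSO cell wells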). The conditions noted are these: HCT116 beta-catenin knockout viability, CellTiter-Glo, 60 h; at 10 µM; stronger effect = lower value.
[16] abbreviates: H69AR cells + 2 uM doxorubicin, measured here: viability with 2 uM doxorubicin, stronger effect = lower value.
Setting [17] is: H69AR cells, compound alone cytotoxicity.

The text below walks through data of PubChem BioAssay.

Inconclusive results are not listed. Calls of active or inactive are those of the source. Unless noted, no stated cut-off is given here; in the data, active means inhibition above about 30%; inactive means the rest.

Chain of Receptor tyrosine-protein kinase erbB-2 (Homo sapiens) (P04626 whole entry, looked up): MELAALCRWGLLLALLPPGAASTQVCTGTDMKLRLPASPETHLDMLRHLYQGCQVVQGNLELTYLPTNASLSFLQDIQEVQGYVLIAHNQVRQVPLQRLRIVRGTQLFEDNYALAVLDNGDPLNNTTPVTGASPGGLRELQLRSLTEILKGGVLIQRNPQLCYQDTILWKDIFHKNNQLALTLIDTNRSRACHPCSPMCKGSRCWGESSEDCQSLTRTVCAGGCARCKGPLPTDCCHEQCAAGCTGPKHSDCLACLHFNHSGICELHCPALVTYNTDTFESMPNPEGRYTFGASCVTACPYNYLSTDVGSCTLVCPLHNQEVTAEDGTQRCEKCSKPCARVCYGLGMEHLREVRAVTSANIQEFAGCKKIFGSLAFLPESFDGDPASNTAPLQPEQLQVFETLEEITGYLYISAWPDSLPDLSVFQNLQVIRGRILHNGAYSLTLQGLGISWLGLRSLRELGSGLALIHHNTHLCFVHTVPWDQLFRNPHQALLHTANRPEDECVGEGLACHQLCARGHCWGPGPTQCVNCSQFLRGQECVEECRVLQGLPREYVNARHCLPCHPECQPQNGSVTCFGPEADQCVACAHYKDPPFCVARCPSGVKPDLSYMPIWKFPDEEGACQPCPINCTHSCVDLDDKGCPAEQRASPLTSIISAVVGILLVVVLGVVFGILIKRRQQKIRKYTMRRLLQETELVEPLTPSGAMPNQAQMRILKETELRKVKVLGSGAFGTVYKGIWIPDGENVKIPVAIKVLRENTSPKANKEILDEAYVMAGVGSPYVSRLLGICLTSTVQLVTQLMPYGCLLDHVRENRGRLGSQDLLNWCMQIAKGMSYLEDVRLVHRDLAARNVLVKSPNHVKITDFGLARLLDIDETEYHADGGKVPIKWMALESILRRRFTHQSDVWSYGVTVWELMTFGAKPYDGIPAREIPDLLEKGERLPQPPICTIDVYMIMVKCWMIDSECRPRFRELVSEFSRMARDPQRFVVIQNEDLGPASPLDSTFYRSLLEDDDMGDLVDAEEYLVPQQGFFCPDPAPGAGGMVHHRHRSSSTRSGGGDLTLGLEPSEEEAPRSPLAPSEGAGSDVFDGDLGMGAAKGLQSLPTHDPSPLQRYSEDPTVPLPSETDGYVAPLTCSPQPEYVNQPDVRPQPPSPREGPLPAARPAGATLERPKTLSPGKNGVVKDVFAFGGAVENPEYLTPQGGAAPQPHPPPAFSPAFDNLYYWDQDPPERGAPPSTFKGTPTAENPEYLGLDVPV

One may read the viability as a read-out of living cells in per cent, often relative to untreated cells. For orientation: inhibition means the relative decrease from the control value, in per cent. `Cc1cc(N2CCOCC2)nc2ccc(NC(=O)C3CCC(C)CC3)cc12` (stereo not given): the viability in [1] is 73.5%; in experiment [3], 73.5% (inactive); in experiment [4] it was 62.5% (inactive); in [5] it was 76.3% (inactive); in experiment [6] (setting [16]), 85.7%; in [6] (setting [17]), 76.3%. In experiment [12], the viability was 81% (inactive). In addition, the Her2 level in experiment [2] is 110% (inactive). Further, in experiment [6] (H69AR cells + 2 uM doxorubicin), the differential viability (reversal) is -9.34% (inactive). Besides, the results for the inhibition in experiment [7], in experiment [8] and in experiment [13] were -0.27% (inactive), -6.67% (inactive) and 1.95% (inactive), respectively. Moreover, the growth inhibition in experiment [9] is -11.1% (inactive); in experiment [10], 0.545% (inactive). In addition, the viability increase in experiment [11] was -4.21% (inactive). Moreover, the RAM network inhibition in experiment [14] is 4.29% (inactive).
Consider `CSc1ccccc1NC(=O)C1CCCO1` (stereo not given), for which the viability was 97.5% in [1]; 97.5% (inactive) in [3]; 102% (inactive) in experiment [4]; 93.9% (inactive) in [5]; 94.2% in [6] (setting [16]); 93.9% in experiment [6] (setting [17]). Moreover, in experiment [12], the viability is 98.6% (inactive). Moreover, the Her2 level in [2] was 110% (inactive). The differential viability (reversal) in experiment [6] (H69AR cells + 2 uM doxorubicin) is -0.325% (inactive). Besides, the inhibition is 1.73% (inactive) in experiment [7], -6.03% (inactive) in experiment [8] and 0.11% (inactive) in experiment [13]. For the same compound, the growth inhibition is -8.35% (inactive) in [9] and -0.95% (inactive) in experiment [10]. Besides, the viability increase in experiment [11] was -2.61% (inactive). Moreover, the RAM network inhibition in experiment [14] is 2.42% (inactive).
As for `CCOc1ccc(-c2nnc(N(CC)C(=O)C3CCC3)s2)cc1`, the viability in [1] is 87.5%; in experiment [3], 87.5% (inactive); in experiment [4], 98.5% (inactive); in [5], 83.7% (inactive); in experiment [6] (setting [16]) it was 78.3%; in experiment [6] (setting [17]), 83.7%. Further, in experiment [12], the viability was 84.6% (inactive). In experiment [2], the Her2 level was 72% (inactive). Further, the differential viability (reversal) in [6] (H69AR cells + 2 uM doxorubicin) is 5.45% (inactive). Also, the inhibition in experiment [7] is -4.21% (inactive); in experiment [8], -3.97% (inactive); in [13] it was 0.825% (inactive). The values for the growth inhibition in [9] and in [10] were -4.38% (inactive) and 7.03% (inactive), respectively. Also, the viability increase in experiment [11] was -1.68% (inactive). Also, the RAM network inhibition in experiment [14] was 0.26% (inactive).
Regarding `CCOc1ccc(NC(=O)CSc2nccn2C)cc1`, the viability is 103% in experiment [1]; 103% (inactive) in experiment [3]; 82.7% (inactive) in [4]; 99.7% (inactive) in experiment [5]; 93% in [6] (setting [16]); 99.7% in [6] (setting [17]). In addition, in experiment [15], the viability is 106% (inactive). In addition, the Her2 level in [2] is 85.5% (inactive). Moreover, in [6] (H69AR cells + 2 uM doxorubicin), the differential viability (reversal) was 6.7% (inactive). The results for the inhibition in experiment [7], in [8] and in [13] were -4.34% (inactive), 0.83% (inactive) and 2.29% (inactive), respectively. The growth inhibition in experiment [9] was -14.8% (inactive); in experiment [10], -9.37% (inactive). Also, the viability increase in experiment [11] is -1.79% (inactive). For the same compound, the RAM network inhibition in [14] is 7.99% (inactive).
Turning to `O=C(CSC1=NCCS1)NCc1ccco1`, the viability was 84% in experiment [1]; 84% (inactive) in [3]; 80.6% (inactive) in experiment [4]; 90.1% (inactive) in experiment [5]; 88.8% in experiment [6] (setting [16]); 90.1% in [6] (setting [17]). The viability in experiment [12] was 100% (inactive). Moreover, the Her2 level in [2] is 108% (inactive). The differential viability (reversal) in [6] (H69AR cells + 2 uM doxorubicin) was 1.28% (inactive). Moreover, the inhibition in [7] was -0.54% (inactive); in experiment [8] it was 26.5% (inactive); in experiment [13], 2.73% (inactive). Further, the growth inhibition in experiment [9] was 6.88% (inactive); in experiment [10], 47.7% (active). Also, the viability increase in [11] is -3.56% (inactive). Also, in [14], the RAM network inhibition was 3.89% (inactive).
In the case of `CCN(CC)CCCN1C(=O)C(O)=C(C(=O)c2ccco2)C1c1ccc(C)o1` (stereo not given), the viability in experiment [1] is 102%; in experiment [3], 102% (inactive); in [4], 102% (inactive); in experiment [5], 85.4% (inactive); in experiment [6] (setting [16]), 86%; in experiment [6] (setting [17]), 85.4%. Further, in experiment [15], the viability is 97.4% (inactive). The Her2 level in experiment [2] was 93.5% (inactive). For the same compound, the differential viability (reversal) in [6] (H69AR cells + 2 uM doxorubicin) was -0.59% (inactive). The inhibition in experiment [7] is -6.89% (inactive); in experiment [8], 7.94% (inactive); in experiment [13], 0.395% (inactive). Also, the growth inhibition is -11.8% (inactive) in experiment [9] and 14.4% (inactive) in [10]. The viability increase in experiment [11] is -4.15% (inactive). In addition, the RAM network inhibition in experiment [14] was 3.48% (inactive).
Turning to `Cc1ccc(-n2c3c(cc(C(=O)O)c2=O)C(=O)CC(C)(C)C3)cc1`, the viability in experiment [1] was 98%; in experiment [3] it was 98% (inactive); in experiment [4] it was 111% (inactive); in experiment [5] it was 87.8% (inactive); in [6] (setting [16]), 90.9%; in [6] (setting [17]), 87.8%. Moreover, the viability in experiment [12] was 100% (inactive). Also, the Her2 level in experiment [2] was 82.5% (inactive). Moreover, in experiment [6] (H69AR cells + 2 uM doxorubicin), the differential viability (reversal) is -3.07% (inactive). Further, the inhibition in [7] was -1.84% (inactive); in experiment [8], 0% (inactive); in [13], 0.675% (inactive). Moreover, the results for the growth inhibition in [9] and in experiment [10] were -16.4% (inactive) and -5.83% (inactive), respectively. Besides, the viability increase in [11] was -3.48% (inactive). Besides, the RAM network inhibition in [14] was 4.71% (inactive).
In the case of `CCOc1ccc(-c2nnc3sc(-c4c(OC)cccc4OC)nn23)cc1`, the viability in [1] was 126%; in experiment [3], 126% (inactive); in [4] it was 86.5% (inactive); in experiment [5] it was 86.2% (inactive); in [6] (setting [16]), 84.8%; in experiment [6] (setting [17]), 86.2%. The viability in experiment [12] was 71.3% (inactive). In addition, the Her2 level in [2] is 84% (inactive). Moreover, the differential viability (reversal) in experiment [6] (H69AR cells + 2 uM doxorubicin) is 1.34% (inactive). Further, the inhibition in experiment [7] was -5.87% (inactive); in [8], 10.5% (inactive); in experiment [13], 2.04% (inactive). Besides, the growth inhibition in experiment [9] was -0.61% (inactive); in experiment [10], 8.15% (inactive). The viability increase in [11] is -5.89% (inactive). Besides, in experiment [14], the RAM network inhibition was 4.81% (inactive).
With `Cc1noc(C)c1CSc1ccccc1C(=O)N1CCN(c2ccccc2)CC1`, the viability is 87% in experiment [1]; 87% (inactive) in experiment [3]; 97.8% (inactive) in experiment [4]; 82% (inactive) in [5]; 88.2% in [6] (setting [16]); 82% in experiment [6] (setting [17]). Besides, the viability in experiment [12] is 72.3% (inactive). Moreover, the Her2 level in [2] is 86% (inactive). Besides, in experiment [6] (H69AR cells + 2 uM doxorubicin), the differential viability (reversal) was -6.2% (inactive). For the same compound, the inhibition was -4.46% (inactive) in experiment [7], 5.57% (inactive) in [8] and 3.5% (inactive) in [13]. For the same compound, the growth inhibition is -11.9% (inactive) in [9] and -20% (inactive) in experiment [10]. Also, the viability increase in experiment [11] is -2.25% (inactive). Further, the RAM network inhibition in [14] is 4.4% (inactive).
Take `COc1ccc(C2C(C(=O)N3CCCC3)c3cc(OC)c(OC)cc3C(=O)N2C)cc1` (stereo not given): the viability is 88.5% in [1]; 88.5% (inactive) in experiment [3]; 94.3% (inactive) in experiment [4]; 102% (inactive) in experiment [5]; 101% in experiment [6] (setting [16]); 102% in experiment [6] (setting [17]). The viability in experiment [12] was 92.8% (inactive). Further, the Her2 level in [2] was 85.5% (inactive). In addition, in [6] (H69AR cells + 2 uM doxorubicin), the differential viability (reversal) was 0.95% (inactive). The figures for the inhibition in experiment [7], in [8] and in experiment [13] were -7.95% (inactive), -0.63% (inactive) and 0.655% (inactive), respectively. The growth inhibition in experiment [9] is -8.59% (inactive); in [10], -0.445% (inactive). Moreover, the viability increase in experiment [11] was -1.15% (inactive). For the same compound, the RAM network inhibition in experiment [14] is 5.28% (inactive).
